{"source": "PubChem BioAssay (NCI)", "key": {"[1]": {"test": "NCI Yeast Anticancer Drug Screen. Data for the rad50 strain (AID 155);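 also: 0% = growth of vehicle-only cultures of the same strain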", "conditions": "S. cerevisiae rad50 strain growth inhibition, stronger effect = higher value", "outline": "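Readout: growth inhibition relative to vehicle-treated cultures. Compound exposure was carried out in a genetically defined yeast strain deficient in DNA damage repair.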"}, "[2]": {"test": "NCI Yeast Anticancer Drug Screen. Data for the mec2-1 strain (AID 157)", "conditions": "S. cerevisiae mec2-1 strain, stronger effect = higher value", "outline": "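mec2-1 yeast strain, carrying an alteration in DNA damage repair or cell cycle control, was exposed to compounds; growth inhibition was measured relative to vehicle-treated controls.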"}, "[3]": {"test": "NCI Yeast Anticancer Drug Screen. Data for the sgs1 mgt1 strain (AID 161);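 also: 0% = growth of cultures given vehicle only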", "conditions": "S. cerevisiae sgs1 mgt1 strain, stronger effect = higher value", "outline": "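Compounds are added to genetically altered yeast, and growth is compared with cultures given vehicle alone to give percent inhibition.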"}, "[4]": {"test": "NCI Yeast Anticancer Drug Screen. Data for the cln2 rad14 strain (AID 165);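 also: 0% = growth equal to vehicle treated cultures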", "conditions": "S. cerevisiae cln2 rad14 strain, stronger effect = higher value", "outline": "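Yeast carrying cln2 and rad14 alterations (cell cycle control and DNA damage repair) were exposed to compounds. Growth inhibition was measured against vehicle-treated controls.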"}, "[5]": {"test": "NCI Yeast Anticancer Drug Screen. Data for the bub3 strain (AID 167)", "conditions": "S. cerevisiae bub3 mutant strain, stronger effect = higher value", "outline": "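Readout: yeast growth inhibition, expressed relative to vehicle-only wells. The test organism is a mutant strain from a panel with lesions in DNA repair or checkpoint genes.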"}, "[6]": {"test": "NCI Yeast Anticancer Drug Screen. Data for the mlh1 rad18 strain (AID 175)", "conditions": "S. cerevisiae mlh1 rad18 strain growth inhibition, stronger effect = higher value", "outline": "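Growth inhibition of the yeast strain was measured after compound exposure and expressed relative to vehicle-treated controls. The strain carries defined defects in DNA damage repair.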"}, "[7]": {"conditions": "at 5.0 µM (retest, dose inferred, filed as 0.5)"}, "[8]": {"conditions": "at 50.0 µM (retest, dose inferred, filed as 5.0)"}}, "note": "This is part of a sample that, as a whole, favours compounds with a hit. Of some 79,000 tested, about 15% had one in any assay. Unmarked numbers belong to inactive results. Active and inactive are the calls of the source. Rule as the data show it: active = growth inhibition above about 70%; inactive = the rest."}
{"compound": "c1ccc2cc3c(cc2c1)Nc1c2ccccc2nc2cccc-3c12", "values": [{"measurement": "growth inhibition", "setting": "[1]; [7]", "value": 31, "unit": "%"}, {"measurement": "growth inhibition", "setting": "[1]; [8]", "value": "70% (active)"}, {"measurement": "growth inhibition", "setting": "[1]; at 50.0 µM", "value": 54, "unit": "%"}, {"measurement": "growth inhibition", "setting": "[2]; [7]", "value": 17, "unit": "%"}, {"measurement": "growth inhibition", "setting": "[2]; [8]", "value": 57, "unit": "%"}, {"measurement": "growth inhibition", "setting": "[2]; at 50.0 µM", "value": "70.5% (active)"}, {"measurement": "growth inhibition", "setting": "[3]; [7]", "value": 24, "unit": "%"}, {"measurement": "growth inhibition", "setting": "[3]; [8]", "value": "72% (active)"}, {"measurement": "growth inhibition", "setting": "[3]; at 50.0 µM", "value": "79.4% (active)"}, {"measurement": "growth inhibition", "setting": "[4]; [7]", "value": 25, "unit": "%"}, {"measurement": "growth inhibition", "setting": "[4]; [8]", "value": 54, "unit": "%"}, {"measurement": "growth inhibition", "setting": "[4]; at 50.0 µM", "value": 56.5, "unit": "%"}, {"measurement": "growth inhibition", "setting": "[5]; [7]", "value": 15, "unit": "%"}, {"measurement": "growth inhibition", "setting": "[5]; [8]", "value": "78% (active)"}, {"measurement": "growth inhibition", "setting": "[5]; at 50.0 µM", "value": "81.3% (active)"}, {"measurement": "growth inhibition", "setting": "[6]; [7]", "value": 29, "unit": "%"}, {"measurement": "growth inhibition", "setting": "[6]; [8]", "value": "71% (active)"}, {"measurement": "growth inhibition", "setting": "[6]; at 50.0 µM", "value": "89.8% (active)"}]}
{"compound": "O=C1C(c2c[nH]c3ccccc23)=Nc2ccc(Br)cc21", "values": [{"measurement": "growth inhibition", "setting": "[1]; [7]", "value": 19, "unit": "%"}, {"measurement": "growth inhibition", "setting": "[1]; [8]", "value": 33, "unit": "%"}, {"measurement": "growth inhibition", "setting": "[1]; at 50.0 µM", "value": "86.8% (active)"}, {"measurement": "growth inhibition", "setting": "[2]; [7]", "value": 26, "unit": "%"}, {"measurement": "growth inhibition", "setting": "[2]; [8]", "value": 35, "unit": "%"}, {"measurement": "growth inhibition", "setting": "[2]; at 50.0 µM", "value": 61.4, "unit": "%"}, {"measurement": "growth inhibition", "setting": "[3]; [7]", "value": 25, "unit": "%"}, {"measurement": "growth inhibition", "setting": "[3]; [8]", "value": 29, "unit": "%"}, {"measurement": "growth inhibition", "setting": "[3]; at 50.0 µM", "value": "73% (active)"}, {"measurement": "growth inhibition", "setting": "[4]; [7]", "value": 15, "unit": "%"}, {"measurement": "growth inhibition", "setting": "[4]; [8]", "value": 34, "unit": "%"}, {"measurement": "growth inhibition", "setting": "[4]; at 50.0 µM", "value": 53.5, "unit": "%"}, {"measurement": "growth inhibition", "setting": "[5]; [7]", "value": 45, "unit": "%"}, {"measurement": "growth inhibition", "setting": "[5]; [8]", "value": 53, "unit": "%"}, {"measurement": "growth inhibition", "setting": "[5]; at 50.0 µM", "value": "90% (active)"}, {"measurement": "growth inhibition", "setting": "[6]; [7]", "value": 24, "unit": "%"}, {"measurement": "growth inhibition", "setting": "[6]; [8]", "value": 35, "unit": "%"}, {"measurement": "growth inhibition", "setting": "[6]; at 50.0 µM", "value": "83.7% (active)"}]}
{"compound": "O=[N+]([O-])/C(Cl)=C(\\Nc1ccccc1)C(Cl)=C(Cl)Cl", "values": [{"measurement": "growth inhibition", "setting": "[1]; [7]", "value": 55, "unit": "%"}, {"measurement": "growth inhibition", "setting": "[1]; [8]", "value": "99% (active)"}, {"measurement": "growth inhibition", "setting": "[1]; at 50.0 µM", "value": "88.2% (active)"}, {"measurement": "growth inhibition", "setting": "[2]; [7]", "value": "82% (active)"}, {"measurement": "growth inhibition", "setting": "[2]; [8]", "value": "99% (active)"}, {"measurement": "growth inhibition", "setting": "[2]; at 50.0 µM", "value": "92.2% (active)"}, {"measurement": "growth inhibition", "setting": "[3]; [7]", "value": "73% (active)"}, {"measurement": "growth inhibition", "setting": "[3]; [8]", "value": "99% (active)"}, {"measurement": "growth inhibition", "setting": "[3]; at 50.0 µM", "value": "88.8% (active)"}, {"measurement": "growth inhibition", "setting": "[4]; [7]", "value": 64, "unit": "%"}, {"measurement": "growth inhibition", "setting": "[4]; [8]", "value": "99% (active)"}, {"measurement": "growth inhibition", "setting": "[4]; at 50.0 µM", "value": "90.9% (active)"}, {"measurement": "growth inhibition", "setting": "[5]; [7]", "value": "76% (active)"}, {"measurement": "growth inhibition", "setting": "[5]; [8]", "value": "99% (active)"}, {"measurement": "growth inhibition", "setting": "[5]; at 50.0 µM", "value": "90.4% (active)"}, {"measurement": "growth inhibition", "setting": "[6]; [7]", "value": "83% (active)"}, {"measurement": "growth inhibition", "setting": "[6]; [8]", "value": "99% (active)"}, {"measurement": "growth inhibition", "setting": "[6]; at 50.0 µM", "value": "85.1% (active)"}]}
{"compound": "[O-]c1c2cc(-[n+]3c(-c4ccccc4)cc(-c4ccccc4)cc3-c3ccccc3)cc1CO[C@@H](c1ccccc1)[C@H](c1ccccc1)OCc1cccc(n1)CO[C@@H](c1ccccc1)[C@H](c1ccccc1)OC2", "values": [{"measurement": "growth inhibition", "setting": "[1]; [7]", "value": "98% (active)"}, {"measurement": "growth inhibition", "setting": "[1]; [8]", "value": "96% (active)"}, {"measurement": "growth inhibition", "setting": "[1]; at 50.0 µM", "value": "87.2% (active)"}, {"measurement": "growth inhibition", "setting": "[2]; [7]", "value": "98% (active)"}, {"measurement": "growth inhibition", "setting": "[2]; [8]", "value": "98% (active)"}, {"measurement": "growth inhibition", "setting": "[2]; at 50.0 µM", "value": "90.8% (active)"}, {"measurement": "growth inhibition", "setting": "[3]; [7]", "value": "100% (active)"}, {"measurement": "growth inhibition", "setting": "[3]; [8]", "value": "98% (active)"}, {"measurement": "growth inhibition", "setting": "[3]; at 50.0 µM", "value": "90.5% (active)"}, {"measurement": "growth inhibition", "setting": "[4]; [7]", "value": "97% (active)"}, {"measurement": "growth inhibition", "setting": "[4]; [8]", "value": "98% (active)"}, {"measurement": "growth inhibition", "setting": "[4]; at 50.0 µM", "value": "90.2% (active)"}, {"measurement": "growth inhibition", "setting": "[5]; [7]", "value": "99% (active)"}, {"measurement": "growth inhibition", "setting": "[5]; [8]", "value": "99% (active)"}, {"measurement": "growth inhibition", "setting": "[5]; at 50.0 µM", "value": "89.3% (active)"}, {"measurement": "growth inhibition", "setting": "[6]; [7]", "value": "98% (active)"}, {"measurement": "growth inhibition", "setting": "[6]; [8]", "value": "97% (active)"}, {"measurement": "growth inhibition", "setting": "[6]; at 50.0 µM", "value": "86.7% (active)"}]}
{"compound": "O=C1C=C(c2ccccc2)OC(c2ccccc2)C1", "note": "(stereo not given)", "values": [{"measurement": "growth inhibition", "setting": "[1]; [7]", "value": -150, "unit": "%"}, {"measurement": "growth inhibition", "setting": "[1]; [8]", "value": -112, "unit": "%"}, {"measurement": "growth inhibition", "setting": "[1]; at 50.0 µM", "value": 43.1, "unit": "%"}, {"measurement": "growth inhibition", "setting": "[2]; [7]", "value": -52, "unit": "%"}, {"measurement": "growth inhibition", "setting": "[2]; [8]", "value": -59, "unit": "%"}, {"measurement": "growth inhibition", "setting": "[2]; at 50.0 µM", "value": 41.8, "unit": "%"}, {"measurement": "growth inhibition", "setting": "[3]; [7]", "value": -63, "unit": "%"}, {"measurement": "growth inhibition", "setting": "[3]; [8]", "value": -37, "unit": "%"}, {"measurement": "growth inhibition", "setting": "[3]; at 50.0 µM", "value": 15.2, "unit": "%"}, {"measurement": "growth inhibition", "setting": "[4]; [7]", "value": -69, "unit": "%"}, {"measurement": "growth inhibition", "setting": "[4]; [8]", "value": -67, "unit": "%"}, {"measurement": "growth inhibition", "setting": "[4]; at 50.0 µM", "value": -38.4, "unit": "%"}, {"measurement": "growth inhibition", "setting": "[5]; [7]", "value": -68, "unit": "%"}, {"measurement": "growth inhibition", "setting": "[5]; [8]", "value": -25, "unit": "%"}, {"measurement": "growth inhibition", "setting": "[5]; at 50.0 µM", "value": 44.1, "unit": "%"}, {"measurement": "growth inhibition", "setting": "[6]; [7]", "value": -141, "unit": "%"}, {"measurement": "growth inhibition", "setting": "[6]; [8]", "value": -97, "unit": "%"}, {"measurement": "growth inhibition", "setting": "[6]; at 50.0 µM", "value": 27.3, "unit": "%"}]}
